# Assay results from PubChem BioAssay (NCI).
# This is part of a sample that, as a whole, favours compounds with a hit. Of some 79,000 tested, about 15% had one in any assay. Values without a mark were called inactive. Activity calls are given as the source filed them. Rule as the data show it: active = growth inhibition above about 70%; inactive = the rest.
# Experiment: NCI Yeast Anticancer Drug Screen. Data for the cln2 rad14 strain (AID 165);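 also: 0% = growth equal to vehicle treated cultures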
# Conditions: S. cerevisiae cln2 rad14 strain, at 50.0 µM (retest, dose inferred, filed as 5.0), hits give high values
# Method in brief: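 Test compounds were added to cln2 rad14 yeast cultures; inhibition of growth was then determined by comparison with vehicle treatment.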
row,SMILES,growth inhibition
1,CC(CN(C)C)C(=O)/C=C/c1ccc(Cl)c(Cl)c1 (configuration not stated),-7%
2,CCCCCCNCCCNc1c2cc(OC)ccc2nc2cccc([N+](=O)[O-])c12,99% (active)
3,NC(=S)N1N=C2c3ccccc3CC[C@H]2[C@@H]1c1ccc(Cl)cc1,91% (active)
4,C/C(=N/NC(=S)Nc1ccccc1C)c1ccccn1,14%
5,O=C1/C(=C/c2ccc(Cl)c(Cl)c2)CNC/C1=C\c1ccc(Cl)c(Cl)c1,42%
6,CC(C)OP(=O)(OC(C)C)C(=NCCO)NNc1ccc([N+](=O)[O-])cc1,48%
7,N#CCC(=O)N/N=C(\c1ccccc1)C(c1ccccc1)C1(O)C(=O)Nc2c(Cl)ccc(Cl)c21 (configuration not stated),10%
8,CC(C)(CN1CCCCC1)C(=O)CC(SCCS(=O)(=O)O)c1ccccc1 (configuration not stated),69%
9,COC1=CCC23C(=O)C=CC(=O)C2(C1)C(=O)c1ccccc1C3=O (configuration not stated),-49%
10,CCCCN(CCCC)c1ccc(N=Nc2ccc(S(=O)(=O)O)cc2)cc1,98% (active)
11,c1ccc2nc3c(nc2c1)sc1ccccc13,15%
12,O=C1c2ccccc2-c2ccc(N=Cc3ccccc3)cc21,9%
13,CNC(=S)N/N=C(/C)CCC/C(C)=N/NC(=S)NC,-2%
14,Nc1ccc(/C=C/c2ccc3cccnc3c2)cc1,3%
15,COc1ccc2c3c1OC(C)C31CC(=O)CCC1CC2 (configuration not stated),9%
16,CCOC(=O)Nc1ccc(C)c(NC(=O)OCC)c1,23%
17,CCN(CC)CCNc1ccc2nc(C)n3c4ccc(OC)cc4c(=O)c1c23,45%
18,C[N+](C)([O-])CCCNc1c2ccccc2nc2cccc([N+](=O)[O-])c12,96% (active)

row,SMILES,growth inhibition
1,O=C(c1cc(=O)c2ccc(O)cc2o1)c1ccc(Cl)cc1Cl,93% (active)
2,CCCNC(=O)OCc1c(COC(=O)NCCC)c(-c2ccc(Cl)c(Cl)c2)n2c1CCC2,73% (active)
3,O=C(Cc1ccccc1)NN1C(=O)C(Cl)C1c1cc(Br)cc(Br)c1O (configuration not stated),93% (active)
4,CCOC(=O)C(Cc1c2ccccc2cc2ccccc12)(NC(C)=O)C(=O)OCC,41%
5,O=[N+]([O-])/C=C/c1cc2ccc3ccccc3c2[nH]1,83% (active)
6,Fc1ccc(Nc2ccc3ccccc3c2)cc1,67%
7,O=S1(=O)CCC2=CC(C(F)(F)F)=CC(C(F)(F)F)=CN21,92% (active)
8,O=C(Cc1ccccc1)NNc1nc(NNC(=O)c2ccncc2)nc(Nc2ccc([N+](=O)[O-])cc2)n1,3%
9,CCCCS/C(=C(/C#N)C(N)=O)c1cc2c([nH]1)CCCC2,24%
10,O=C(O)c1ccccc1C(=O)OC1CCc2ccccc2C1 (configuration not stated),-12%
11,CCOC(=O)/C(=C\c1cccc(C)c1)C(C)=O,88% (active)
12,NC(=S)N/N=C1\c2ccccc2CCC1CCC1(O)CCc2ccccc2C1=O (configuration not stated),81% (active)
13,Cc1cccc2c(Cl)c3cccc(C)c3nc12,10%
14,CC(C)OC(=O)NNc1c(Cl)cc(Cl)cc1Cl,21%
15,Nc1ccc2c(c1)C(=O)c1c(F)cccc1-2,-41%
16,N#CSCC1COc2ccccc2O1 (configuration not stated),85% (active)
17,Cc1ccc(S(=O)(=O)NC(=O)C2C(=O)CC3(CCCCC3)CC2=O)cc1,-1%
18,CC1=NN(C(=O)c2ccccc2O)C(=O)/C1=C/c1ccco1,90% (active)

# Same assay, conditions: S. cerevisiae cln2 rad14 strain, at 50.0 µM, hits give high values
row,SMILES,growth inhibition
1,CC(CN(C)C)C(=O)/C=C/c1ccc(Cl)c(Cl)c1 (configuration not stated),97% (active)
2,CCCCCCNCCCNc1c2cc(OC)ccc2nc2cccc([N+](=O)[O-])c12,98.8% (active)
3,NC(=S)N1N=C2c3ccccc3CC[C@H]2[C@@H]1c1ccc(Cl)cc1,84.7% (active)
4,C/C(=N/NC(=S)Nc1ccccc1C)c1ccccn1,87.5% (active)
5,O=C1/C(=C/c2ccc(Cl)c(Cl)c2)CNC/C1=C\c1ccc(Cl)c(Cl)c1,90.4% (active)
6,CC(C)OP(=O)(OC(C)C)C(=NCCO)NNc1ccc([N+](=O)[O-])cc1,9.95%
7,N#CCC(=O)N/N=C(\c1ccccc1)C(c1ccccc1)C1(O)C(=O)Nc2c(Cl)ccc(Cl)c21 (configuration not stated),6.8%
8,CC(C)(CN1CCCCC1)C(=O)CC(SCCS(=O)(=O)O)c1ccccc1 (configuration not stated),46.3%
9,COC1=CCC23C(=O)C=CC(=O)C2(C1)C(=O)c1ccccc1C3=O (configuration not stated),36.5%
10,CCCCN(CCCC)c1ccc(N=Nc2ccc(S(=O)(=O)O)cc2)cc1,88.7% (active)
11,c1ccc2nc3c(nc2c1)sc1ccccc13,36%
12,O=C1c2ccccc2-c2ccc(N=Cc3ccccc3)cc21,6.45%
13,CNC(=S)N/N=C(/C)CCC/C(C)=N/NC(=S)NC,27.2%
14,Nc1ccc(/C=C/c2ccc3cccnc3c2)cc1,-6.75%
15,COc1ccc2c3c1OC(C)C31CC(=O)CCC1CC2 (configuration not stated),5.05%
16,CCOC(=O)Nc1ccc(C)c(NC(=O)OCC)c1,-38.4%
17,CCN(CC)CCNc1ccc2nc(C)n3c4ccc(OC)cc4c(=O)c1c23,28.1%
18,C[N+](C)([O-])CCCNc1c2ccccc2nc2cccc([N+](=O)[O-])c12,87.2% (active)

row,SMILES,growth inhibition
1,O=C(c1cc(=O)c2ccc(O)cc2o1)c1ccc(Cl)cc1Cl,78.2% (active)
2,CCCNC(=O)OCc1c(COC(=O)NCCC)c(-c2ccc(Cl)c(Cl)c2)n2c1CCC2,22.8%
3,O=C(Cc1ccccc1)NN1C(=O)C(Cl)C1c1cc(Br)cc(Br)c1O (configuration not stated),95.2% (active)
4,CCOC(=O)C(Cc1c2ccccc2cc2ccccc12)(NC(C)=O)C(=O)OCC,61.3%
5,O=[N+]([O-])/C=C/c1cc2ccc3ccccc3c2[nH]1,97.2% (active)
6,Fc1ccc(Nc2ccc3ccccc3c2)cc1,92.1% (active)
7,O=S1(=O)CCC2=CC(C(F)(F)F)=CC(C(F)(F)F)=CN21,83.9% (active)
8,O=C(Cc1ccccc1)NNc1nc(NNC(=O)c2ccncc2)nc(Nc2ccc([N+](=O)[O-])cc2)n1,64.3%
9,CCCCS/C(=C(/C#N)C(N)=O)c1cc2c([nH]1)CCCC2,54.2%
10,O=C(O)c1ccccc1C(=O)OC1CCc2ccccc2C1 (configuration not stated),58%
11,CCOC(=O)/C(=C\c1cccc(C)c1)C(C)=O,87.5% (active)
12,NC(=S)N/N=C1\c2ccccc2CCC1CCC1(O)CCc2ccccc2C1=O (configuration not stated),89.7% (active)
13,Cc1cccc2c(Cl)c3cccc(C)c3nc12,1.65%
14,CC(C)OC(=O)NNc1c(Cl)cc(Cl)cc1Cl,12.3%
15,Nc1ccc2c(c1)C(=O)c1c(F)cccc1-2,21.9%
16,N#CSCC1COc2ccccc2O1 (configuration not stated),85.3% (active)
17,Cc1ccc(S(=O)(=O)NC(=O)C2C(=O)CC3(CCCCC3)CC2=O)cc1,-8.9%
18,CC1=NN(C(=O)c2ccccc2O)C(=O)/C1=C/c1ccco1,83.5% (active)
